# Where two headings read alike, the source gives them in different places.
# What was measured:
# Set-up in all cases: species or system human, MV4-11 + K-562 + COLO205 + SK-N-BE2 + OVCAR-8
# [1] = tested on: ADCK3; settings: read-out: apparent Kd, n = 1
# [2] = tested on: BTK; settings: read-out: apparent Kd; compound concentrations: 100 nM and 1000 nM (sheet 'Samples'), CATDS: 0.33731493843611998; n = 1
# [3] = tested on: JAK2; settings: read-out: apparent Kd; compound concentrations:100 nM and 1000 nM (sheet 'Samples'); n = 1
# [4] = tested on: PIK3C3; settings: read-out: apparent Kd, n = 1
# [5] = tested on: TEC; settings: read-out: apparent Kd; compound concentrations:100 nM and 1000 nM (sheet 'Samples'); n = 1
# [6] = tested on: ZAK; settings: read-out: apparent Kd, n = 1
# [7] = tested on: CLK1; settings: read-out: apparent Kd; compound concentrations: 100 nM and 1000 nM (sheet 'Samples'), CATDS: 7.7083223058971695E-2; n = 1
# [8] = tested on: CLK4; settings: read-out: apparent Kd; compound concentrations: 100 nM and 1000 nM (sheet 'Samples'), CATDS: 5.4708251309819003E-2; n = 1
# [9] = tested on: FER; settings: read-out: apparent Kd; compound concentrations: 100 nM and 1000 nM (sheet 'Samples'), CATDS: 0.15534788887379899; n = 1
# [10] = tested on: FES; settings: read-out: apparent Kd; compound concentrations: 100 nM and 1000 nM (sheet 'Samples'), CATDS: 6.2151263603986602E-2; n = 1
# [11] = tested on: IGF1R; settings: read-out: apparent Kd; compound concentrations: 100 nM and 1000 nM (sheet 'Samples'), CATDS: 0.14317930106922699; n = 1
# [12] = tested on: INSR; settings: read-out: apparent Kd; compound concentrations: 100 nM and 1000 nM (sheet 'Samples'), CATDS: 0.19841534550213699; n = 1
# [13] = tested on: PLK1; settings: read-out: apparent Kd, compound concentrations: 100 nM and 1000 nM (sheet 'Samples'), n = 1
# [14] = tested on: PRKCZ; settings: read-out: apparent Kd; compound concentrations: 100 nM and 1000 nM (sheet 'Samples'), CATDS: 4.7711419359540999E-2; n = 1
# [15] = tested on: PTK2B; settings: read-out: apparent Kd; compound concentrations: 100 nM and 1000 nM (sheet 'Samples'), CATDS: 0.144435732024948; n = 1
# [16] = tested on: PTK2; settings: read-out: apparent Kd; compound concentrations: 100 nM and 1000 nM (sheet 'Samples'), CATDS: 9.0293978496921806E-2; n = 1
# [17] = tested on: RIPK3; settings: read-out: apparent Kd; compound concentrations: 100 nM and 1000 nM (sheet 'Samples'), CATDS: 4.6981822696137099E-2; n = 1
# [18] = tested on: TNK1; settings: read-out: apparent Kd; compound concentrations: 100 nM and 1000 nM (sheet 'Samples'), CATDS: 8.1384476326193098E-2; n = 1
# [19] = tested on: TTK; settings: read-out: apparent Kd; compound concentrations: 100 nM and 1000 nM (sheet 'Samples'), CATDS: 4.6872796614934702E-2; n = 1
# [20] = tested on: ADRBK1; settings: read-out: apparent Kd; compound concentrations: 100 nM and 1000 nM (sheet 'Samples'), CATDS: 4.7657416287883198E-2; n = 1
# [21] = tested on: AKT1; settings: read-out: apparent Kd, compound concentrations: 100 nM and 1000 nM (sheet 'Samples'), n = 1
# [22] = tested on: CSNK1A1; settings: read-out: apparent Kd, compound concentrations: 100 nM and 1000 nM (sheet 'Samples'), n = 1
# [23] = tested on: DYRK1A; settings: read-out: apparent Kd; compound concentrations: 100 nM and 1000 nM (sheet 'Samples'), CATDS: 4.0227920038392803E-2; n = 1
# [24] = tested on: ILK; settings: read-out: apparent Kd; compound concentrations: 100 nM and 1000 nM (sheet 'Samples'), CATDS: 5.1421329598879802E-2; n = 1
# [25] = tested on: MAP2K2; settings: read-out: apparent Kd, compound concentrations: 100 nM and 1000 nM (sheet 'Samples'), n = 1
# [26] = tested on: MAP3K1; settings: read-out: apparent Kd; compound concentrations: 100 nM and 1000 nM (sheet 'Samples'), CATDS: 4.18687434788882E-2; n = 1
# [27] = tested on: MDN1; settings: read-out: apparent Kd; compound concentrations: 100 nM and 1000 nM (sheet 'Samples'), CATDS: 4.35192896952597E-2; n = 1
# [28] = tested on: NNT; settings: read-out: apparent Kd; compound concentrations: 100 nM and 1000 nM (sheet 'Samples'), CATDS: 0.130086313463294; n = 1
# [29] = tested on: NQO1; settings: read-out: apparent Kd, compound concentrations: 100 nM and 1000 nM (sheet 'Samples'), n = 1
# [30] = tested on: PSMC3; settings: read-out: apparent Kd; compound concentrations: 100 nM and 1000 nM (sheet 'Samples'), CATDS: 4.0647702260791799E-2; n = 1
# [31] = tested on: RIOK2; settings: read-out: apparent Kd, compound concentrations: 100 nM and 1000 nM (sheet 'Samples'), n = 1
# [32] = tested on: SMG1; settings: read-out: apparent Kd; compound concentrations: 100 nM and 1000 nM (sheet 'Samples'), CATDS: 4.1869296169603699E-2; n = 1
# [33] = tested on: STK10; settings: read-out: apparent Kd; compound concentrations: 100 nM and 1000 nM (sheet 'Samples'), CATDS: 4.6875467745806497E-2; n = 1
# [34] = tested on: VDAC3; settings: read-out: apparent Kd; compound concentrations: 100 nM and 1000 nM (sheet 'Samples'), CATDS: 0.150958833754439; n = 1
# [35] = tested on: AKT2; settings: read-out: apparent Kd, compound concentrations: 100 nM and 1000 nM (sheet 'Samples'), n = 1
# [36] = tested on: AKT3; settings: read-out: apparent Kd; compound concentrations: 100 nM and 1000 nM (sheet 'Samples'), CATDS: 7.9002074728764499E-2; n = 1
# [37] = tested on: CAMK4; settings: read-out: apparent Kd; compound concentrations: 100 nM and 1000 nM (sheet 'Samples'), CATDS: 6.2704005161184906E-2; n = 1
# [38] = tested on: MAP2K1; settings: read-out: apparent Kd, compound concentrations: 100 nM and 1000 nM (sheet 'Samples'), n = 1
# [39] = tested on: MAPK9; settings: read-out: apparent Kd; compound concentrations: 100 nM and 1000 nM (sheet 'Samples'), CATDS: 6.4176537599483302E-2; n = 1
# [40] = tested on: PIM2; settings: read-out: apparent Kd; compound concentrations: 100 nM and 1000 nM (sheet 'Samples'), CATDS: 7.6487231298609404E-2; n = 1
# [41] = tested on: PYGL; settings: read-out: apparent Kd; compound concentrations: 100 nM and 1000 nM (sheet 'Samples'), CATDS: 6.9677029727435405E-2; n = 1
# [42] = tested on: SMC4; settings: read-out: apparent Kd; compound concentrations: 100 nM and 1000 nM (sheet 'Samples'), CATDS: 6.4174106680799994E-2; n = 1
# [43] = compound concentrations:100 nM and 1000 nM (sheet 'Samples')
smiles,measurement,setting,value
C=CC(=O)Nc1cc(-n2c(=O)ccc3cnc4ccc(-c5ccc(NS(C)(=O)=O)cc5)cc4c32)ccc1C [BMX-IN-1],potency estimated from few doses,[1]; [43],1.16 µM
same,potency estimated from few doses,[2],0.186 µM
same,potency estimated from few doses,[3],0.466 µM
same,potency estimated from few doses,[4]; [43],1.53 µM
same,potency estimated from few doses,[5],0.54 µM
same,potency estimated from few doses,[6]; [43],0.782 µM
COc1cc(C)c(NC(=O)CN(C)C)cc1Nc1nc(Nc2cccc(F)c2C(N)=O)c2cc[nH]c2n1 [GSK2213727A],potency estimated from few doses,"[1]; compound concentrations: 100 nM and 1000 nM (sheet 'Samples'), CATDS: 5.9808730869804497E-2",0.688 µM
same,potency estimated from few doses,[7],0.335 µM
same,potency estimated from few doses,[8],0.936 µM
same,potency estimated from few doses,[9],0.0827 µM
same,potency estimated from few doses,[10],0.609 µM
same,potency estimated from few doses,[11],0.0947 µM
same,potency estimated from few doses,[12],0.0567 µM
same,potency estimated from few doses,[13]; CATDS: 5.09869917251893E-2,1.23 µM
same,potency estimated from few doses,[14],1.66 µM
same,potency estimated from few doses,[15],0.0933 µM
same,potency estimated from few doses,[16],0.231 µM
same,potency estimated from few doses,[17],1.79 µM
same,potency estimated from few doses,[18],0.293 µM
same,potency estimated from few doses,[19],1.81 µM
Nc1nc(-c2ccc3c(N)n[nH]c3c2)cc(N2CCC[C@@H](C(=O)Nc3ccccc3)C2)n1.Nc1nc(-c2ccc3c(N)n[nH]c3c2)cc(N2CCC[C@@H](C(=O)Nc3ccccc3)C2)n1.O=C(O)C(F)(F)F.O=C(O)C(F)(F)F [GSK2288359A],potency estimated from few doses,[1]; [43],1.1 µM
C[C@@H](Oc1cc(-n2cnc3ccc(OC[C@@H](O)CO)cc32)sc1C(N)=O)c1ccccc1Cl [GSK978744A],potency estimated from few doses,"[1]; compound concentrations: 100 nM and 1000 nM (sheet 'Samples'), CATDS: 5.9783524932330002E-2",0.691 µM
same,potency estimated from few doses,[20],1.3 µM
same,potency estimated from few doses,[21]; CATDS: 4.0938746042506198E-2,2.16 µM
same,potency estimated from few doses,[22]; CATDS: 4.27416149593133E-2,1.86 µM
same,potency estimated from few doses,[23],2.31 µM
same,potency estimated from few doses,[24],1.04 µM
same,potency estimated from few doses,[25]; CATDS: 0.12895351362438101,0.124 µM
same,potency estimated from few doses,[26],2 µM
same,potency estimated from few doses,[27],1.74 µM
same,potency estimated from few doses,[28],0.122 µM
same,potency estimated from few doses,[29]; CATDS: 0.14484490381839699,0.0998 µM
same,potency estimated from few doses,"[4]; compound concentrations: 100 nM and 1000 nM (sheet 'Samples'), CATDS: 4.45420285121335E-2",1.62 µM
same,potency estimated from few doses,[13]; CATDS: 0.280824965441342,0.0353 µM
same,potency estimated from few doses,[30],2.22 µM
same,potency estimated from few doses,[31]; CATDS: 4.4447834501145103E-2,1.63 µM
same,potency estimated from few doses,[32],1.99 µM
same,potency estimated from few doses,[33],1.37 µM
same,potency estimated from few doses,[34],0.0928 µM
O=C(NC1CCN(c2ccnc(Nc3ccc(F)cc3)n2)C1)c1cc2ccccc2s1 (stereo not shown) [GSK1379716A],potency estimated from few doses,"[1]; compound concentrations: 100 nM and 1000 nM (sheet 'Samples'), CATDS: 8.9568558281788502E-2",1.14 µM
same,potency estimated from few doses,[21]; CATDS: 7.0300825665370006E-2,1.78 µM
same,potency estimated from few doses,[35]; CATDS: 7.1049746121653101E-2,1.74 µM
same,potency estimated from few doses,[36],1.42 µM
same,potency estimated from few doses,[37],2.28 µM
same,potency estimated from few doses,[22]; CATDS: 6.8994714696940407E-2,1.85 µM
same,potency estimated from few doses,[38]; CATDS: 7.1306793514003305E-2,1.73 µM
same,potency estimated from few doses,[25]; CATDS: 7.3872380173305399E-2,1.61 µM
same,potency estimated from few doses,[39],2.16 µM
same,potency estimated from few doses,[29]; CATDS: 8.1829364824624801E-2,1.33 µM
same,potency estimated from few doses,[40],1.5 µM
same,potency estimated from few doses,[41],1.81 µM
same,potency estimated from few doses,[31]; CATDS: 6.63813283152343E-2,2.01 µM
same,potency estimated from few doses,[42],2.16 µM
COc1cccc(-n2cnc3c(N)ncnc32)c1 [SKF-97416],potency estimated from few doses,"[1]; compound concentrations: 100 nM and 1000 nM (sheet 'Samples'), CATDS: 0.45631454504768898",0.155 µM
same,potency estimated from few doses,[21]; CATDS: 0.104224113270125,2.12 µM
same,potency estimated from few doses,[35]; CATDS: 0.10421017655023999,2.12 µM
same,potency estimated from few doses,[22]; CATDS: 0.102191451764392,2.24 µM
same,potency estimated from few doses,[38]; CATDS: 0.110237039965707,1.83 µM
same,potency estimated from few doses,[29]; CATDS: 0.123163223225838,1.4 µM
same,potency estimated from few doses,[31]; CATDS: 0.117096482211817,1.58 µM
same,potency estimated from few doses,"[6]; compound concentrations: 100 nM and 1000 nM (sheet 'Samples'), CATDS: 0.14081253885296899",1.05 µM
